According to PubChem BioAssay (NCATS):
A number with no mark means an inactive call. Results filed as inconclusive are left out. Calls of active or inactive are those of the source. The call rests on the fitted dose curve; in most records, active means well fitted curve in the direction sought with a large enough effect; inconclusive means small, poorly fitted or top-dose-only effect, or another doubt; inactive means no such curve, though single readings can be large; an effect the other way counts as inactive or inconclusive.

system: not listed separately; experiment: Cellular Toxicity (caspase-3) Renal Proximal Tubule (AID 667); details: renal proximal tubule cells, primary cells freshly taken from rat; Potency: caspase-3 activation; series mostly up to 91.7 µM; caspase-3 activation: at the top concentration;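 further: cells exposed to compound for 16 hours at 37 °C before detection; 0% = DMSO basal and 100% = 10 µM staurosporine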
Summary of the method: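 Luminescent caspase 3/7 signal from peptide-aminoluciferin cleavage measures apoptosis in freshly isolated rat kidney proximal tubule cells after 16 h compound exposure. Concentration-response data are normalized to DMSO and 10 uM staurosporine, and AC50 values come from Hill equation fits.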

Row | Compound | caspase-3 activation [%]
1 | CCOc1cccc(N)c1 | 2.54
2 | OC/C(Br)=C(\Br)CO | -10.3
3 | CCCCCCCCC/C=C/CC1CC(=O)OC1=O (centres undefined) | -7.13
4 | C=CC(=O)OCCCC | -6.17
5 | CCCCCCCN | 4.67
6 | c1ccc(Nc2ccccc2)cc1 | -4.67
7 | O=c1[nH][nH]c(=O)c2cc([N+](=O)[O-])ccc12 | -15.2

target: Cytochrome P450 3A4 (Homo sapiens) (UniProt P08684); experiment: qHTS Assay for Inhibitors and Substrates of Cytochrome P450 3A4 (AID 884); details: recombinant CYP3A4, Luciferin-PPXE luminescence; series mostly up to 57.1 µM; activity change, negative = inhibition: at the top concentration; further: nearly all actives have a fitted effect of over 50% in size; further: potency means the concentration at half of the fitted maximal effect; on activity change, negative = inhibition: on the % scale 0 is the no-effect control and ±100 the full control effect
Sequence (P08684 whole entry, looked up): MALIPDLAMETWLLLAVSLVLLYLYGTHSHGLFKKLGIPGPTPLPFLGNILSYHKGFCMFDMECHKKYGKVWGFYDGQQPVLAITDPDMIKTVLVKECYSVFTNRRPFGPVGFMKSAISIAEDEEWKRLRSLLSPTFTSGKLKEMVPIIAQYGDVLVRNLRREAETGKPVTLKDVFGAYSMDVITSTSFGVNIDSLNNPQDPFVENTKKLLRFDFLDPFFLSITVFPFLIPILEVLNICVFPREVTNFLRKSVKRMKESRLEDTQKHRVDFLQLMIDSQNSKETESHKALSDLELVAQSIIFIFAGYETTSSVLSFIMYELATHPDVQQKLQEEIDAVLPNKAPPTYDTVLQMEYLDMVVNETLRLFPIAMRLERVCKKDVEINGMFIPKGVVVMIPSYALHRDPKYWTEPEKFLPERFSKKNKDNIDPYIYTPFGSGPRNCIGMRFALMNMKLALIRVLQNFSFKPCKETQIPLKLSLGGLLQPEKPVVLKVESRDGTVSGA
Summary of the method: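 Luminescent readout of luciferin produced by CYP3A4 (20 nM) dealkylation of Luciferin-PPXE, 25 uM (its KM). NADPH-driven reaction ran 60 min at RT after 10 min compound preincubation; data scaled to 57 uM ketoconazole as 100% inhibition.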

Row | Compound | activity change, negative = inhibition [%] | Potency
8 | O=CNc1ccccc1 | -1.35 | 
9 | O=[N+]([O-])c1cccc(Cl)c1 | -7.38 | 
10 | ON=C1CCCCC1 | -4.98 | 
11 | C=C(C)C(N)=O | -2.74 | 
12 | Nc1c(Cl)cc(Cl)cc1Cl | -7.33 | 
13 | C1COC1 | -1.28 | 
14 | Nc1ccc(F)cc1F | -2.71 | 
15 | CNc1ccccc1 | -5.56 | 
16 | CCc1ccccc1O | -5.37 | 
17 | CCOC(=O)OCC | -9.61 | 
18 | CCCOCC(C)O (centres undefined) | -11.7 | 
19 | O=[N+]([O-])c1c(Cl)cc(Cl)cc1Cl | -22.2 | 
20 | CNC(=O)c1ccccc1 | -6.97 | 
21 | CCCC(Cl)CCCC(Cl)CCC(Cl)CCC(Cl)CCC(Cl)CCCC(Cl)CCC (centres undefined) | -11.7 | 
22 | Nc1cccc(C(F)(F)F)c1 | -12.6 | 
23 | CC(=O)c1nccs1 | -0.032 | 
24 | Cc1ccc2cccnc2c1 | -6.56 | 
25 | CCN(C(=O)N(CC)c1ccccc1)c1ccccc1 | -27.8 | 
26 | CCCCC(CC)COCC1CO1 (centres undefined) | -11.5 | 
27 | O=C(O)c1ccccc1[N+](=O)[O-] | -11.6 | 
28 | O=Cc1cccc(Br)c1 | -5.91 | 
29 | Cc1ccc(Br)cc1 | -3.58 | 
30 | Nc1nc(CC(=O)O)cs1 | -9.21 | 
31 | Cc1ccccc1C#N | 12.7 | 
32 | C=C(C)C(=O)OCCCCCCCCCC | -4.62 | 
33 | CCOc1cccc(N)c1 |  | 31.6 µM (active)
34 | C=CC(=O)OCCCC | -7.71 | 
35 | CCCCCCCN | -0.863 | 
36 | c1ccc(Nc2ccccc2)cc1 | -17 | 
37 | O=c1[nH][nH]c(=O)c2cc([N+](=O)[O-])ccc12 | -14.3 | 

target: Cytochrome P450 3A4 (Homo sapiens) (UniProt P08684); experiment: qHTS Assay for Activators of Cytochrome P450 3A4 (AID 885); details: recombinant CYP3A4, Luciferin-PPXE luminescence, 60 min; series mostly up to 57.1 µM; activity change, positive = activation: at the top concentration; further: nearly all actives have a fitted effect of over 65% in size
Summary of the method: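 Luminescent readout of luciferin formed from 25 uM Luciferin-PPXE (KM level) by 20 nM CYP3A4 in 200 mM KPO4, with 60 min NADPH-driven reaction at room temperature after 10 min compound exposure. Ketoconazole (57 uM) defined 100% inhibition.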

Row | Compound | activity change, positive = activation [%]
38 | Nc1cccc(N)c1 | -41.9
39 | O=[N+]([O-])c1ccc2nc[nH]c2c1 | -33.2
40 | CC1=C(/C=C/C(C)=C/C=C/C(C)=C\C=O)C(C)(C)CCC1 | -50.5
41 | CCOc1cccc(N)c1 | -62.9

system: not listed separately; experiment: Cell Viability - LYMP2-001 (AID 921); details: LYMP2-001 lymphoblastoid cell viability; series mostly up to 92.2 µM; activity change, negative = cytotoxic: at the top concentration;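 further: cells exposed to compound for 24 h at 37 °C; 0% = DMSO only and full inhibition = tetraoctylammonium bromide control wells; nearly all actives have a fitted effect of over 70% in size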
Summary of the method: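 CellTiter-Glo luminescence (intracellular ATP) after 24 hr compound exposure at 37 C, 2500 lymphoblastoid cells/well in complete medium. AC50 fitted with standard Hill equation; tetraoctylammonium bromide positive control.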

Row | Compound | activity change, negative = cytotoxic [%]
42 | Nc1cccc(N)c1 | -5.46
43 | O=CNc1ccccc1 | -17.7
44 | O=[N+]([O-])c1cccc(Cl)c1 | -11.2
45 | ON=C1CCCCC1 | -3
46 | C=C(C)C(N)=O | -1.49
47 | Nc1c(Cl)cc(Cl)cc1Cl | -24.9
48 | C1COC1 | -20.6
49 | Nc1ccc(F)cc1F | -27.4
50 | CNc1ccccc1 | -9.77
51 | CCc1ccccc1O | -6.32
52 | CCOC(=O)OCC | -8.49
53 | CCCOCC(C)O (centres undefined) | 5.68
54 | CNC(=O)c1ccccc1 | -9.27
55 | CCCC(Cl)CCCC(Cl)CCC(Cl)CCC(Cl)CCC(Cl)CCCC(Cl)CCC (centres undefined) | -17.9
56 | Cc1cccc(C(=O)O)c1 | 0.793
57 | O=[N+]([O-])c1ccc(Cl)cc1Cl | -15.8
58 | Nc1cccc(C(F)(F)F)c1 | -8.73

Row | Compound | activity change, negative = cytotoxic [%]
59 | CC(=O)c1nccs1 | 13.7
60 | Cc1ccc2cccnc2c1 | -9.47
61 | CCN(C(=O)N(CC)c1ccccc1)c1ccccc1 | -26.2
62 | CCCCC(CC)COCC1CO1 (centres undefined) | -4.22
63 | O=C(O)c1ccccc1[N+](=O)[O-] | -3.64
64 | O=Cc1cccc(Br)c1 | -25.8
65 | C=CCn1c(=O)n(CC=C)c(=O)n(CC=C)c1=O | 1
66 | Cc1ccc(C)c([N+](=O)[O-])c1 | -17.2
67 | Nc1nc(CC(=O)O)cs1 | -5.73
68 | Cc1ccccc1C#N | -1.77
69 | C=C(C)C(=O)OCCCCCCCCCC | -16.8
70 | CCCCCCCCC/C=C/CC1CC(=O)OC1=O (centres undefined) | -4.72
71 | C=CC(=O)OCCCC | -12.2
72 | CCCCCCCN | 4.25
73 | c1ccc(Nc2ccccc2)cc1 | -4.24
74 | O=c1[nH][nH]c(=O)c2cc([N+](=O)[O-])ccc12 | -5.59
